# In all, about 33,000 sequences were measured (“E-score (-0.5 to 0.5)”: median about -0.01, highest 2% from about 0.26 on). The entries come from a sample that favours the highest values as a whole.
# Target: Ste12 (UniProt P13574)
# Assay: PBM E-score (8-mer binding enrichment) (E-score (-0.5 to 0.5)); higher = stronger / more preferred TF binding
# Conditions: protein concentration: 200 nM; construct: GST-DNA-binding domain
# Protocol: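 Universal 'all 10-mer' protein binding microarrays (Agilent AMADID 015681) probed with GST-tagged S. cerevisiae TFs (full-length or DBD) made by in vitro transcription/translation (PURExpress), about 100-200 nM. Bound TF was detected with fluorescent anti-GST. Each ungapped 8-mer (which stands for itself and its reverse complement) is scored by the PBM enrichment score (E-score), a modified Wilcoxon-Mann-Whitney statistic from -0.5 to +0.5, computed with the Universal PBM Analysis Suite. Scale: above 0.35 generally sequence-specific binding.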
# Chain of UniProt P13574 (P13574 whole entry): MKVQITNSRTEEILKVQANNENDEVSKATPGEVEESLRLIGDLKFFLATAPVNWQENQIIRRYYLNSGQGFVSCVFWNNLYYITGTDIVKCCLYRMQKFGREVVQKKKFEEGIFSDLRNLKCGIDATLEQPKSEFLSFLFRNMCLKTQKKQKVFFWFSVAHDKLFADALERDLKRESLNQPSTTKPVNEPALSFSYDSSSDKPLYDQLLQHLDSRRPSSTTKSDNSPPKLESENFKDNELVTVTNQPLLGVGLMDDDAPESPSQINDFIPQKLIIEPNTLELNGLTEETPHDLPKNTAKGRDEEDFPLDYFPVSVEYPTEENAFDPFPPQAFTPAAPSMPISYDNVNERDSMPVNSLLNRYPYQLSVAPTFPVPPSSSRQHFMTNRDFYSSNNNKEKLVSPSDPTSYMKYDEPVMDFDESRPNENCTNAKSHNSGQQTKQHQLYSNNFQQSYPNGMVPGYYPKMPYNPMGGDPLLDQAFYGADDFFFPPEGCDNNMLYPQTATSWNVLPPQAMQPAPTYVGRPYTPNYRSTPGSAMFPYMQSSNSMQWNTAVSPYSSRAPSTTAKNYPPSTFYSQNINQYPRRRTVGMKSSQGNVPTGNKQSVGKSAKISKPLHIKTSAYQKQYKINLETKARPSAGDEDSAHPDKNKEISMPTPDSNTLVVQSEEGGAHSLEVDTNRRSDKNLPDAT
row,Sequence,PBM E-score
1,AAGGTTCG,-0.185
2,CGTTTCGC,0.296
3,AATTTTAA,0.318
4,ACATGCAT,0.0142
5,CAACATGA,0.0787
6,ACGCCTAA,0.0463
7,GTTAAAAA,0.291
8,TGTTATAA,0.283
9,AGTGGTAT,-0.0443
10,ATCCGATA,0.063
11,GGAGGACA,-0.106
12,AGCTGATG,0.129
13,AAAACCAA,0.209
14,GGCACTTA,-0.157
15,ACTAAGAG,-0.0255
16,AATTAGTC,0.218
17,GATTTAAA,0.113
18,GAGATGAA,0.156
19,CTCTCCTC,-0.168
20,CTCCACAA,0.00925
21,ATGGTAGC,-0.0629
22,CGCGCGCA,0.208
23,AAACATTC,0.12
24,ATTCGAAC,0.105
25,GGTGGGAA,0.127

row,Sequence,PBM E-score
1,ATATATAC,0.271
2,AAAACTCG,0.125
3,GGCCCCAC,-0.181
4,TTAATAAA,0.344
5,CTAGTGTA,0.129
6,ACGGAGTG,-0.043
7,AAACAACA,0.287
8,ATTGTTTG,0.184
9,CACAAGGG,-0.194
10,GGTGAAAA,0.0914
11,CTGTTTTA,0.308
12,AATCAGAG,0.0937
13,AGCTCAGC,-0.398
14,ACGAAAGG,0.0336
15,CTTGAGGC,-0.184
16,GAGAGAAC,-0.0294
17,ATTGTTTA,0.0651
18,ATTTCACA,0.205
19,ATCCCTTG,-0.0717
20,ATACACAA,0.283
21,CAAACGAC,0.128
22,TAGGCCTA,-0.15
23,GCGTCCAA,-0.13
24,ATTTAAGG,0.00576
25,GCCTAAGC,-0.358

row,Sequence,PBM E-score
1,GGGGAAAA,0.112
2,CGTAACAA,0.293
3,GGAAAACA,0.177
4,AGATCTCA,0.0566
5,ATTTCAAA,0.272
6,AATTAAGT,0.118
7,ATGTTACG,-0.0262
8,CACATAGA,-0.0651
9,CAAATTTA,0.217
10,CTCAATCC,0.0296
11,CCCAGACC,-0.0973
12,AATAATAC,0.198
13,CCGCAGCG,-0.033
14,CCCCTCCA,0.246
15,CCCAGCGA,-0.0316
16,GATAAACC,0.0557
17,CCTCCCCG,0.283
18,CATGGAAA,0.098
19,GATTCTGA,0.0395
20,CTTGAGAC,0.158
21,GTGAAATA,0.169
22,AATTTTGA,0.145
23,CAAACCGC,0.00675
24,AACTCGCC,-0.0534
25,GACTCCCC,-0.26

row,Sequence,PBM E-score
1,GAAAACAA,0.197
2,CCTTGAAA,0.21
3,CGCCCCCA,-0.079
4,ATGGGTTC,-0.094
5,GAAACGGA,0.343
6,ACGTTCTC,0.0364
7,CTCTTATA,0.267
8,AAACGTGT,0.123
9,AACCAATA,0.195
10,AAGTAGCA,0.0754
11,AGTATATG,0.143
12,GTTTTTTA,0.149
13,GCTTTCAC,0.0706
14,CAAATTAA,0.203
15,AACCCCCG,-0.133
16,ATCGCGAT,0.0912
17,GGTTTCAC,0.386
18,GAAACAGC,0.232
19,AAGAGCTT,-0.0673
20,AAGTCGTA,-0.129
21,AGTGAAAG,0.126
22,AGGGTGGG,0.35
23,CCCCCCTC,-0.244
24,CCTCGTTA,0.049
25,TTTTAAAA,0.329

row,Sequence,PBM E-score
1,AAACACGA,0.129
2,CCGCCCCC,-0.00614
3,CAACCTAA,0.0543
4,ATTTGTTG,0.181
5,GTCTGAAA,0.314
6,AGCTTGAA,-0.0125
7,GTTTTCAA,0.32
8,ACTTTCAC,0.139
9,AATGTTTA,0.174
10,GATCGTGC,0.0893
11,ATGTTTCG,0.366
12,CCCACATC,-0.0169
13,AGAGTCTC,-0.00303
14,AGAATATA,0.0722
15,ATGAATGC,0.138
16,AAATGAAA,0.426
17,AAAGTCAA,0.189
18,AAAAAAGG,0.244
19,CCTGTTTC,0.32
20,ATCAAAAT,0.192
21,AAGTTGAC,0.0703
22,AAATAAAT,0.169
23,GTCCGGGA,0.0647
24,ACGAAAAC,0.25
25,ACATATTA,0.193

row,Sequence,PBM E-score
1,GTGAAACA,0.48
2,AACATAAT,0.286
3,GGCCACAA,0.0783
4,ACCCAAAC,0.285
5,CTTGCATA,-0.045
6,AATCGCCG,-0.0024
7,CACCGCAC,-0.00376
8,CCAGAGTA,0.03
9,ATTAATTG,0.237
10,CGCGATGC,-0.182
11,CCCAGGTC,-0.207
12,ACTGAGGG,-0.101
13,GCCTATCC,-0.214
14,ATGAAACA,0.495
15,TAACGAAA,0.298
16,GTGTTACA,0.19
17,AACGTCAG,-0.155
18,GTTTTACA,0.296
19,ATATTATG,0.303
20,ACCGTTTG,-0.0273
21,AAACCCAT,0.131
22,GCAAGGGA,-0.0936
23,AAAACATC,0.301
24,AATGAAAC,0.44
25,CAGGTTCA,-0.0316

row,Sequence,PBM E-score
1,AGGAAACG,-0.105
2,CAAAGCGA,0.0708
3,AAGCTAGC,-0.242
4,GAAACATC,0.355
5,ACTAAAAC,0.272
6,TATCAACA,0.149
7,CAGTTTCA,0.374
8,AAGGGAGG,-0.0233
9,AATTTTTA,0.283
10,CAATATTA,0.176
11,CGCGTACC,-0.113
12,AAACACAC,0.243
13,AATGTCAT,0.0301
14,GACCAGGA,-0.183
15,CCTAGAGC,-0.189
16,GGTTCATA,-0.0487
17,CTCGCGAC,0.0527
18,ACGTCTCA,0.274
19,ACTGACAA,0.0676
20,GTTTCGGA,0.334
21,CCTCCCAA,-0.136
22,ACGCTTGG,-0.293

# Reference: the supplement of paper PMC3334620
